Screens from PubChem BioAssay.
GPR151 activ: activators of human GPR151, primary screen, cell-based, PathHunter beta-arrestin, luminescence. G-protein coupled receptor 151 (Homo sapiens), Q8TDV0. PathHunter beta-arrestin GPR151 cells. activation, % at 11.2 µM. actives 1% (n = 650,000). AID 1508602, 2020; in the data active = activation above about 4.9%
Target sequence (Q8TDV0 whole entry, looked up): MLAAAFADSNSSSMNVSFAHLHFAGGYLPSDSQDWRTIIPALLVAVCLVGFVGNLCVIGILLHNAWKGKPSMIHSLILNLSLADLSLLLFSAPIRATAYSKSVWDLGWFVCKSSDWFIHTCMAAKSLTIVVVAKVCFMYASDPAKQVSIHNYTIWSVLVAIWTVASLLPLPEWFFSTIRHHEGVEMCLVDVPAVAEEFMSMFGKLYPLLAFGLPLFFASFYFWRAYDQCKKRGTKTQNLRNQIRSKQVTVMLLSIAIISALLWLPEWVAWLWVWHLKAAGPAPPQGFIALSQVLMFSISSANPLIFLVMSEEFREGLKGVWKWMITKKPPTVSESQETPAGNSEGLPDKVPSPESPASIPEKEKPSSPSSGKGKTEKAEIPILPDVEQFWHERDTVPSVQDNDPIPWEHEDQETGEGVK
TEAD-YAP block: TEAD-YAP interaction inhibition, primary screen, TEAD-YAP interaction inhibitor project, luminescence, HEK-TIYL cells; actives 1.4% (n = 640,000); TEAD-Gal4/YAP UAS-luciferase luminescence; inhibition, % at 9.12 µM; AID 1259422, 2018; in the data active = inhibition above about 32%
FBW7 activator: FBW7 E3 ligase activators, primary screen, biochemical, AlphaScreen, human; AID 1259310, 2017; actives 0.13% (n = 650,000); F-box/WD repeat-containing protein 7 (Homo sapiens), Q969H0; AlphaScreen FBW7–phospho-cyclin E peptide binding, activator screen; normalized activity (activation), % at 26.1 µM; in the data active = normalized activity above about 1.9%;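 also: purified mutant Fbw7 with reduced substrate affinity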
MITF primary: MITF inhibitors, primary screen, biochemical, AlphaScreen, human. Microphthalmia-associated transcription factor (Homo sapiens), O75030. AlphaScreen MITF homodimerization, bead proximity signal. inhibition, % at 2.6 µM. actives 0.91% (n = 650,000). AID 1259374, 2018; in the data active = inhibition above about 50%
MITF inh conf: MITF inhibitors, retest of hits, confirmation, biochemical, AlphaScreen, triplicate; shares compounds with MITF primary; AlphaScreen MITF homodimerization, biotin/His-MITF beads; inhibition, % at 2.6 µM; actives 16% (n = 4,700); AID 1259372, 2018;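 active = inhibition above a cutoff derived from the DMSO control wells, cut at about 28% in these data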;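 also: inhibitors lower the bead chemiluminescence by keeping MITF from dimerizing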
AlphaScreen DR: AlphaScreen optical interference compounds, dose response, counter-screen, biochemical, HTS | shares compounds with MITF primary | AlphaScreen optical interference counterscreen, cell-free | IC50, µM | actives 6% (n = 480); call rule not given here
AS interf ctr: AlphaScreen optical interference compounds, counter-screen for MITF inhibitor project, biochemical, triplicate; shares compounds with MITF primary; inhibition, % at 2.6 µM; LysRS AlphaScreen counterscreen, signal interference; AID 1259376, 2018; actives 7.6% (n = 4,700);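 active = inhibition above a cutoff derived from the DMSO control wells, cut at about 30% in these data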
Each line names hits and unclear results; the compound was inactive in the other large screens (follow-up assays come after a bar, where shown). A selection: hits, their analogues and other compounds. The true share with any hit is near 3.4%.

COc1ccccc1C(=O)Nc1ccc(NC(=O)C(C)C)cn1	none
COc1ccc(CN2CCN(C3CCC(C)CC3)CC2)c(OC)c1 (stereo unspecified)	MITF primary 69.0 | MITF inh conf inactive | AS interf ctr inactive
NNC(=O)c1cc(-c2ccc(Cl)cc2)n[nH]1	MITF primary 56 | MITF inh conf inactive | AS interf ctr inactive
CC(C)c1ccc(NC(=O)c2ccc(N(C)C)cc2)cc1	none
O=C(/C(Br)=C/NCCCn1ccnc1)C(F)(F)F	MITF primary 64.8 | MITF inh conf 39.9 | AS interf ctr 99.1
Cc1nc2sccn2c1CN1CCN(CCc2ccccc2)C(CCO)C1 (stereo unspecified)	none
C[C@H]1NC(=O)[C@H]2CN(C(=O)NCc3ccccc3)CCN2C1=O	MITF primary 80.7 | MITF inh conf 64.7 | AlphaScreen DR inactive | AS interf ctr inactive
COc1ccc(CN2CCCC(C(=O)N3CCCC3)C2)c(OC)c1OC (stereo unspecified)	MITF primary 93 | MITF inh conf inactive | AS interf ctr inactive
COCCOCC(O)CN1CCN(c2ccc(C)cc2)CC1 (stereo unspecified)	MITF primary 52 | MITF inh conf inactive | AS interf ctr inactive
COc1cc(CNCc2ccccc2C(F)(F)F)cc(OC)c1OC	MITF primary 64.6 | MITF inh conf inactive | AS interf ctr inactive
Cc1sc2ccccc2[n+]1CCO	none
Cc1cccc(-c2noc(CCC(=O)N3CCOCC3)n2)c1	none
COc1cccc(/C=N/NC(=O)c2ccc(Cl)c(Cl)c2)c1O	none
Cc1ccc2nc(NCc3ccccc3)c(C=Nc3ccc(Cl)cc3)c(=O)n2c1	none
O=C(O)c1cccc2c1NC(c1ccc(Br)cc1)C1CC=CC21 (stereo unspecified)	none
COc1ccc(CC2(CCC(=O)NCc3nc4c(s3)CCCC4)CCC(=O)N2)cc1 (stereo unspecified)	none
O=C(NCC1CCCO1)C1CCN(Cc2c[nH]c3ccccc23)CC1 (stereo unspecified)	MITF primary 55 | MITF inh conf inactive | AS interf ctr inactive
O=C(Cn1cc2c(n1)CCCC2)N1CCN(c2ccccc2)CC1	MITF primary 61 | MITF inh conf inactive | AS interf ctr inactive
O=C1OC(c2ccccc2Cl)=N/C1=C\c1ccc(-c2cccc([N+](=O)[O-])c2)o1	none
c1ccc2c(c1)OCC(c1nc3c(-c4ccncc4)cncc3[nH]1)O2 (stereo unspecified)	MITF primary 61 | MITF inh conf 39 | AlphaScreen DR inactive | AS interf ctr inactive
Cc1ccnc(NC(c2cccc(C)n2)c2ccc3cccnc3c2O)c1 (stereo unspecified)	none
Clc1ccccc1CN1CCN(CC2CC3C=CC2C3)CC1 (stereo unspecified)	MITF primary 74 | MITF inh conf inactive | AS interf ctr inactive
CCOC(=O)c1sc2ncnc(Nc3cccc(C)c3)c2c1C	none
CN1C(=O)N(C)C2C1NC(=O)N2N (stereo unspecified)	none
Cc1nn(C(=O)C2CCCN2S(=O)(=O)c2ccc(Cl)cc2)c(C)c1Sc1ccc([N+](=O)[O-])cc1 (stereo unspecified)	MITF primary 67 | MITF inh conf inactive | AS interf ctr inactive
COc1cc(NC(=O)c2cc([N+](=O)[O-])ccc2N2CCN(C)CC2)c2ncccc2c1	none
CCCN(Cc1cccc([N+](=O)[O-])c1)CC1CC1	MITF primary 54 | MITF inh conf inactive | AS interf ctr inactive
Cc1ccccc1NC(=S)NNC(=O)CNC(=O)C12CC3CC(CC(C3)C1)C2	none
C=CCOc1ccc(CNc2cccc([N+](=O)[O-])c2)cc1	none
C=CCc1ccccc1OCCNCCOC	MITF primary 52 | MITF inh conf inactive | AS interf ctr inactive
COc1cc(C)c2c(c1C=O)Oc1c(c(C)c(O)c3c1C(O)OC3=O)OC2=O (stereo unspecified)	MITF primary 74 | MITF inh conf 84 | AlphaScreen DR inactive | AS interf ctr inactive
O=C(C1CCCN(Cc2ccncc2)C1)N1CCCCC1 (stereo unspecified)	MITF primary 103 | MITF inh conf inactive | AS interf ctr inactive
NC(=O)c1ccc(N=Cc2cc3c(cc2[N+](=O)[O-])OCO3)cc1	MITF primary 58 | MITF inh conf 76 | AlphaScreen DR inactive | AS interf ctr inactive
N#Cc1ccc(NC(=O)C(=O)/C=C(\O)c2ccc(Cl)cc2)cc1	none
O=C1Nc2ccc(Br)cc2C12NN=C(c1ccccc1O)S2 (stereo unspecified)	none
Cc1ccccc1CN1CCN(Cc2ccccn2)CC1	MITF primary 79 | MITF inh conf inactive | AS interf ctr inactive
COc1ccc(/C=c2\sc3nc(-c4ccncc4)nn3c2=O)cc1OC	none
Cc1[nH]c2ccc(-c3nnc(SCC(=O)N4CCCCC4C)o3)cc2c1C (stereo unspecified)	TEAD-YAP block 50.7
CCn1c2cc(C)oc2c2cnn(CC(=O)N3CCCC(CO)C3)c(=O)c21 (stereo unspecified)	none
N/C(=N\OC(=O)c1ccccc1I)c1ccccn1	none
O=C(C1CCN(Cc2cccc(O)c2)CC1)N1CCN(c2ccccc2F)CC1	MITF primary 76 | MITF inh conf inactive | AS interf ctr inactive
COCCNC(=O)CN1CCC2(CC1)NC(=O)c1ccccc1O2	none
COc1ccc(CN2CCN(C(=O)c3cccnc3)CC2)cc1Br	MITF primary 60 | MITF inh conf inactive | AS interf ctr inactive
CCc1ccc(NC(=O)CSc2nnc(-c3ccc(N)cc3)n2C)cc1	none
CCOC(=O)c1ccc(N2NC(=O)/C(=C/c3ccc(C)o3)C2=O)cc1	none
CC(C)(C)c1cc(Cl)ccc1OCCCN1CCNCC1	MITF primary 76 | MITF inh conf inactive | AS interf ctr inactive
O=C1CCCN1CCn1cnc2c(Nc3ccccc3)nc(Nc3nccc4ccccc34)nc21	none
O=C(CSc1nnc(NC(=O)Cc2ccccc2)s1)NCC1CCCO1 (stereo unspecified)	none
CCC(C)c1ccc(OCCN2CCN(CC)CC2)cc1 (stereo unspecified)	MITF primary 56 | MITF inh conf inactive | AS interf ctr inactive
O=C(CC(C(=O)N1CCc2ccccc21)n1ccnc1)N1CCCCCC1 (stereo unspecified)	none
COc1ccc(CN2CCN(Cc3cccnc3)CC2)cc1	MITF primary 74 | MITF inh conf inactive | AS interf ctr inactive
O=C(NCc1ccco1)C1CC12CCN(Cc1cn[nH]c1-c1ccccc1)CC2 (stereo unspecified)	none
CC(=O)c1ccc(-n2c(-c3cc(-c4ccco4)[nH]n3)n[nH]c2=S)cc1	MITF primary 61.1 | MITF inh conf inactive | AS interf ctr 37.2
Oc1c(CN2CCN(c3cccc(Cl)c3)CC2)cc(Cl)c2cccnc12	none
CCCN(CCO)Cc1c(F)cccc1Cl	MITF primary 56 | MITF inh conf inactive | AS interf ctr inactive
COc1cc(OC)c(OC)cc1CN1CCN(C2CCCCC2)CC1	MITF primary 67.0 | MITF inh conf inactive | AS interf ctr inactive
CCCn1c(O)c(C=Nc2c(C)n(C)n(-c3ccccc3)c2=O)c(=O)[nH]c1=S	none
CCn1nc(C(=O)N(CC2CCCO2)c2nc3ccc(C)cc3s2)cc1C (stereo unspecified)	none
